The values below come from PubChem BioAssay (EPA / NIEHS).

The target in assay [1] is Bile acid receptor (Homo sapiens) (UniProt Q96RI1). In words: ATG_IR1_CIS: Attagene CIS-FACTORIAL HepG2 Assay for human Nuclear Receptor Subfamily 1 Group H Member 4 (NR1H4), IR1 submotif (AID 2282946). The note with it: IR1 reporter transcription, actives raise or lower the signal. An outline of the steps: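 Fluorescence of capillary-separated, HpaI-digested RT-PCR reporter products gave IR1-element mRNA induction in HepG2 cells 24 h after dosing. Endogenous transcription factors drove the cis-regulated reporters; activity was fitted bidirectionally against DMSO.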

Assay [2] in a line: ATG_GRE_CIS: Attagene CIS-FACTORIAL HepG2 Assay for human Glucocorticoid Response Elements (GRE) (AID 2282947). The note with it: HepG2 GRE cis-reporter, Attagene multiplex mRNA; actives raise or lower the signal. An outline of the steps: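 Read-out: fluorescent reporter-transcript fragments separated by capillary electrophoresis after RT-PCR. Transiently transfected HepG2 cells carrying cis-element-driven reporter units were dosed for 24 h; gain or loss of signal fitted against DMSO control.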

Assay [3] is described as follows: ATG_ISRE_CIS: Attagene CIS-FACTORIAL HepG2 Assay for human Interferon Regulatory Factor 1 (IRF1) binding to an Interferon-Stimulated Response Element (ISRE) (AID 2282948). The note with it: HepG2 ISRE cis-reporter (Attagene), mRNA transcription readout; actives raise or lower the signal. An outline of the steps: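 Uses HepG2 liver cells transfected with cis-regulated reporters and measures mRNA 24 h post-dosing through RT-PCR, primer-extension labelling and capillary electrophoresis, with DMSO as negative control.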

A short description of assay [4]: ATG_M_06_CIS: Attagene CIS-FACTORIAL HepG2 Assay for M06 Transcription Factor (Internal Marker) (AID 2282950). Particulars: HepG2 Attagene CIS-FACTORIAL M06 internal marker reporter; actives raise or lower the signal. An outline of the steps:
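Read-out is fluorescence of labelled reporter cDNA fragments resolved by capillary electrophoresis after RT-PCR. Cells: HepG2 carrying transfected cis-promoter reporter units, treated 24 h. Gain or loss of signal fitted relative to DMSO.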

For assay [5], the target named is Hypoxia-inducible factor 1-alpha (Homo sapiens) (UniProt Q16665). In words: ATG_HIF1a_CIS: Attagene CIS-FACTORIAL HepG2 Assay for human Hypoxia Inducible Factor 1 (HIF1A) (AID 2282951). Particulars: HepG2 Attagene cis-factorial HIF1a reporter transcription; actives raise or lower the signal. An outline of the steps: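 Dosed 24 h, transfected HepG2 cells yielded total RNA whose reporter transcripts were RT-PCR-amplified and sized by capillary electrophoresis using fluorescent labelling; DMSO defined baseline, with gain and loss of signal both fitted.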

Assay [6] addresses Hepatocyte nuclear factor 6 (Homo sapiens) (UniProt Q9UBC0). The assay can be described thus: ATG_HNF6_CIS: Attagene CIS-FACTORIAL HepG2 Assay for human Hepatocyte Nuclear Factor 6 (HNF6) (AID 2282952). The note with it: HepG2 Attagene cis-factorial HNF6 reporter transcription; actives raise or lower the signal. An outline of the steps:
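Endogenous transcription factor activity in human HepG2 liver cells was captured through cis-regulated reporter constructs. After 24 h treatment, reporter mRNA was measured by RT-PCR with capillary electrophoresis, and activity was fitted in both directions relative to DMSO.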

For assay [7], the target named is Heat shock factor protein 1 (Homo sapiens) (UniProt Q00613). In words: ATG_HSE_CIS: Attagene CIS-FACTORIAL HepG2 Assay for human Heat Shock Transcription Factor 1 (HSE) (AID 2282953). The note with it: HepG2 HSE cis-reporter, Attagene RNA transcription; actives raise or lower the signal. An outline of the steps:
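HepG2, transient MRTU transfection, cis-promoter reporters (endogenous TF activity). 24 h compound. RNA → oligo(dT) RT → PCR → 6-FAM primer extension → HpaI cut → CE. Bidirectional fit vs DMSO.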

Assay [8] can be described thus: ATG_MRE_CIS: Attagene CIS-FACTORIAL HepG2 Assay for human Metal Responsive Element (MRE) (AID 2282954). Particulars: HepG2 MRE cis-reporter transcription, Attagene multiplex; actives raise or lower the signal. An outline of the steps:
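RT-PCR/capillary electrophoresis readout of reporter mRNA, 24 h post-dosing, in HepG2 cells transfected with multiplexed cis-regulated reporter constructs. Gain or loss of signal fitted bidirectionally against DMSO baseline.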

The nature of assay [9]: ATG_PBREM_CIS: Attagene CIS-FACTORIAL HepG2 Assay for human Phenobarbital-responsive Enhancer Module (PBREM) (AID 2282955). The note with it: HepG2 PBREM cis-reporter, Attagene multiplexed transcription; actives raise or lower the signal. An outline of the steps: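 Transfected liver-derived HepG2 cells exposed 24 h; PBREM reporter transcript quantified via RT-PCR and capillary electrophoresis, with activity in either direction referenced to DMSO.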

The target of assay [10] is Paired box protein Pax-6 (Homo sapiens) (UniProt P26367). The assay can be described thus: ATG_Pax6_CIS: Attagene CIS-FACTORIAL HepG2 Assay for human Paired Box 6 (PAX6) (AID 2282956). Particulars: HepG2 CIS-FACTORIAL PAX6 reporter transcription, RNA readout; actives raise or lower the signal. An outline of the steps:
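DMSO-referenced bidirectional fits of reporter mRNA fluorescence; HepG2 with transient cis-promoter MRTUs, 24 h post-dose, RT-PCR plus capillary electrophoresis detection.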

Assay [11] is described as follows: ATG_PXRE_CIS: Attagene CIS-FACTORIAL HepG2 Assay for human Pregnane X Receptor Element (PXRE) (AID 2282957). Particulars: HepG2 Attagene CIS-FACTORIAL PXRE reporter, mRNA; actives raise or lower the signal. An outline of the steps:
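Endogenous transcription factor activity in HepG2 was gauged through induction of reporter mRNA driven by a cis-regulating promoter element, sampled 24 h post-treatment. Activity was fitted in both directions against DMSO negative control.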

Assay [12] is described as follows: ATG_PPRE_CIS: Attagene CIS-FACTORIAL HepG2 Assay for human Peroxisome Proliferator-activated Response Element (PPRE) (AID 2282958). The note with it: HepG2 PPRE cis-element reporter, Attagene transcription factor profiling; actives raise or lower the signal. An outline of the steps: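 Measured endpoint: PPRE-controlled reporter mRNA, detected by RT-PCR and capillary electrophoresis fluorescence, from transiently transfected HepG2 cells 24 h after dosing. Curves fitted in both directions using DMSO baseline.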

A short description of assay [13]: ATG_RORE_CIS: Attagene CIS-FACTORIAL HepG2 Assay for human RAR-related Orphan Receptor Element (RORE) (AID 2282959). The note with it: HepG2 Attagene cis-factorial RORE reporter, mRNA; actives raise or lower the signal. An outline of the steps:
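Transiently transfected HepG2 reporter cells were treated 24 h. Reporter transcripts were detected by RT-PCR and capillary electrophoresis, with bidirectional fitting against DMSO.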

The nature of assay [14]: ATG_Sox_CIS: Attagene CIS-FACTORIAL HepG2 Assay for human SRY-box transcription factor (SOX) (AID 2282960). Particulars: HepG2 Attagene cis-factorial SOX reporter, mRNA; actives raise or lower the signal. An outline of the steps:
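Gain- or loss-of-signal endpoint, fitted bidirectionally with DMSO as negative control. Based on reporter mRNA from transfected HepG2 cells harvested 24 h post-treatment and quantified via RT-PCR and capillary electrophoresis.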

The target in assay [15] is Transcription factor Sp1 (Homo sapiens) (UniProt P08047). In words: ATG_Sp1_CIS: Attagene CIS-FACTORIAL HepG2 Assay for human Specificity Protein 1 (Sp1) (AID 2282961). Particulars: HepG2 Sp1 cis-reporter transcription, actives raise or lower the signal. An outline of the steps: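 Endpoint reflects endogenous Sp1 transcriptional activity, not an exogenous fusion protein: HepG2 cells with transfected cis-regulated reporters, 24 h dosing, RT-PCR/capillary electrophoresis mRNA read-out, DMSO-normalised bidirectional fit.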

Assay [16] can be described thus: ATG_SREBP_CIS: Attagene CIS-FACTORIAL HepG2 Assay for human Sterol Regulatory Element Binding (SREBP) (AID 2282962). Particulars: HepG2 Attagene cis-factorial SREBP reporter, mRNA; actives raise or lower the signal. An outline of the steps: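 In this cis-format assay, HepG2 liver cells express reporters controlled by promoter elements responsive to native transcription factors. Exposure lasts 24 h; reporter mRNA fluorescence from capillary electrophoresis gives the signal, fitted bidirectionally against DMSO.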

Assay [17] addresses Signal transducer and activator of transcription 3 (Homo sapiens) (UniProt P40763). The assay can be described thus: ATG_STAT3_CIS: Attagene CIS-FACTORIAL HepG2 Assay for human Signal Transducer and Activator of Transcription 3 (STAT3) (AID 2282963). Particulars: HepG2, Attagene cis-factorial STAT3 reporter transcription; actives raise or lower the signal. An outline of the steps: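 Readout: fluorescent reporter mRNA fragments resolved by capillary electrophoresis. Setup: HepG2 transfected with MRTUs reporting endogenous transcription-factor activity, dosed 24 h. Gain or loss of signal fitted bidirectionally against DMSO control.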

Assay [18] is described as follows: ATG_TA_CIS: Attagene CIS-FACTORIAL HepG2 Assay for human TA Basal Promoter (AID 2282964). The note with it: HepG2 Attagene CIS-factorial TA basal promoter reporter; actives raise or lower the signal. An outline of the steps: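 Read-out: fluorescent reporter-transcript fragments resolved by capillary electrophoresis after RT-PCR and HpaI digestion. Source: HepG2 cells carrying transiently transfected multi-reporter cis constructs, treated 24 h. Endpoint fitted bidirectionally relative to DMSO.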

Assay [19] in a line: ATG_TCF_b_cat_CIS: Attagene CIS-FACTORIAL HepG2 Assay for human T-Cell-Factor with beta-catenin (TCF/b-cat) (AID 2282965). The note with it: HepG2 TCF/beta-catenin cis-reporter transcription, actives raise or lower the signal. An outline of the steps:
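HepG2, transient MRTU transfection, cis-element-driven reporters (endogenous TFs). 24 h compound exposure. Readout: reporter mRNA by RT-PCR + 6-FAM primer extension, HpaI digest, capillary electrophoresis. Gain/loss fit vs DMSO baseline.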

A short description of assay [20]: ATG_M_32_CIS: Attagene CIS-FACTORIAL HepG2 Assay for M32 Transcription Factor (Internal Marker) (AID 2282949).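 Note: background control marker of the multiplexed CIS panel rather than a real target.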 Particulars: HepG2 Attagene cis-factorial M32 reporter, mRNA; actives raise or lower the signal. An outline of the steps: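 Using DMSO as baseline, bidirectional curve fits were applied to reporter mRNA signals. These came from transiently transfected HepG2 cells exposed for 24 h, with RNA analysed by RT-PCR, FAM primer extension, HpaI digestion and CE.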

Activity calls are given as the source filed them. Rule for the calls: active = hit-call score of the fitted dose curve at least 0.9, where 1 is the maximum; inactive = score below 0.9.

Hepatocyte nuclear factor 6 (Homo sapiens), sequence (Q9UBC0 whole entry, looked up): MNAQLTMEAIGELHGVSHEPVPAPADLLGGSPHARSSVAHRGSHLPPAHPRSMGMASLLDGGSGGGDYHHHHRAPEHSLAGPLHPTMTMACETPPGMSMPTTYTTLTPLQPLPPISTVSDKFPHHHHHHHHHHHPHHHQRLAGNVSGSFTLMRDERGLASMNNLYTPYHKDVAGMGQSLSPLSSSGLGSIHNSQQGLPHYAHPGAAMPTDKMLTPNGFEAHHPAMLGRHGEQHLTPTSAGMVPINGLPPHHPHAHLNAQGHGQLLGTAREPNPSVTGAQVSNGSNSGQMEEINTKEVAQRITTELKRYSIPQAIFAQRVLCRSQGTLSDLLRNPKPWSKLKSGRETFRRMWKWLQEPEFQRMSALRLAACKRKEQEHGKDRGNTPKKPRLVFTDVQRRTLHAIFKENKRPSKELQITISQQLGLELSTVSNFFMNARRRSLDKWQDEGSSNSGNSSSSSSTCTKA
Heat shock factor protein 1 (Homo sapiens), sequence (Q00613 whole entry, looked up): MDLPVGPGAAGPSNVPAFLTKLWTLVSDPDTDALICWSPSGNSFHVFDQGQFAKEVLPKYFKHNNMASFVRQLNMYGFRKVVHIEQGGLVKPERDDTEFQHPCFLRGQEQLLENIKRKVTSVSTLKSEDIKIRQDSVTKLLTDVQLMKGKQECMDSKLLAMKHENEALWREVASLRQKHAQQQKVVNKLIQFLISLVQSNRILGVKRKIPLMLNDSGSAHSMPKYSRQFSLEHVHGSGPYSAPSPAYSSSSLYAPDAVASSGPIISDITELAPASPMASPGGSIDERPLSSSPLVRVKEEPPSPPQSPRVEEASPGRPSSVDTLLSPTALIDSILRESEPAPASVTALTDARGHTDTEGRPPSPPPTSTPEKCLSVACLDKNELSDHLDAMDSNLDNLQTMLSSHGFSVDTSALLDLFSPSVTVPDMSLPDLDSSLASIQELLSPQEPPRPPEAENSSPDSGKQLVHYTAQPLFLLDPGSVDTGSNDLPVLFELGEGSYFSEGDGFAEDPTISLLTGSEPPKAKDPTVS
Paired box protein Pax-6 (Homo sapiens), sequence (P26367 whole entry, looked up): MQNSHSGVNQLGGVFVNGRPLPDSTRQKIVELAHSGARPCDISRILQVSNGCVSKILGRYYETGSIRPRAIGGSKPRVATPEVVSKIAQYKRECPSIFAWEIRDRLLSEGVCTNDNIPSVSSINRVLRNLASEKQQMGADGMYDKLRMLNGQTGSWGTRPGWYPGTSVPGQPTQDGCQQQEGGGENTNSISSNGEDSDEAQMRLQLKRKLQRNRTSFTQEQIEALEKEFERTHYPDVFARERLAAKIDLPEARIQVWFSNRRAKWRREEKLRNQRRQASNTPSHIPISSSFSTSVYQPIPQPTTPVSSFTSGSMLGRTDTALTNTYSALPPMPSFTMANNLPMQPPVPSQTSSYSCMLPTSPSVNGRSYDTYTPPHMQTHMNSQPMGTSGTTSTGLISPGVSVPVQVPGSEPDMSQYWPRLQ
Signal transducer and activator of transcription 3 (Homo sapiens), sequence (P40763 whole entry, looked up, the tested form may be a part): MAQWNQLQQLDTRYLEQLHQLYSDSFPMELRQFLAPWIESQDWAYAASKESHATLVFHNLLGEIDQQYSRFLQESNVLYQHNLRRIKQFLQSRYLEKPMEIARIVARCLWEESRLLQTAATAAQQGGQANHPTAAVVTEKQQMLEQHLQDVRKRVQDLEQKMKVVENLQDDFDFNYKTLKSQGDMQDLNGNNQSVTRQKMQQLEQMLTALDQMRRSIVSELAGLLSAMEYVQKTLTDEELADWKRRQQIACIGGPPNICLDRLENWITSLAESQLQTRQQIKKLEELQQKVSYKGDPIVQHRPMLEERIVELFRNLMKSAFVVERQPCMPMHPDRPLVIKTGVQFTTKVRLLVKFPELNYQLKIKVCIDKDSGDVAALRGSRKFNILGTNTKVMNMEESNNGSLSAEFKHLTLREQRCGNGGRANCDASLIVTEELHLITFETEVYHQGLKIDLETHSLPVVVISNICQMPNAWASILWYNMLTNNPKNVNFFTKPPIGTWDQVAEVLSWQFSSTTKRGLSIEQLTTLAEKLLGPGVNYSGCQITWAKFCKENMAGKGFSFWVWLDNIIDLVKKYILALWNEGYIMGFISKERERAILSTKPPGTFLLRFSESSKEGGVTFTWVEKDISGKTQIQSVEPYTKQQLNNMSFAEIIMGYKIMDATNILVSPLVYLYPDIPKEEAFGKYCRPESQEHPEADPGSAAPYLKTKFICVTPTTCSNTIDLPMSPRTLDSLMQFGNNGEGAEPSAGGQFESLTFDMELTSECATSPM
Bile acid receptor (Homo sapiens), sequence (Q96RI1 whole entry, looked up): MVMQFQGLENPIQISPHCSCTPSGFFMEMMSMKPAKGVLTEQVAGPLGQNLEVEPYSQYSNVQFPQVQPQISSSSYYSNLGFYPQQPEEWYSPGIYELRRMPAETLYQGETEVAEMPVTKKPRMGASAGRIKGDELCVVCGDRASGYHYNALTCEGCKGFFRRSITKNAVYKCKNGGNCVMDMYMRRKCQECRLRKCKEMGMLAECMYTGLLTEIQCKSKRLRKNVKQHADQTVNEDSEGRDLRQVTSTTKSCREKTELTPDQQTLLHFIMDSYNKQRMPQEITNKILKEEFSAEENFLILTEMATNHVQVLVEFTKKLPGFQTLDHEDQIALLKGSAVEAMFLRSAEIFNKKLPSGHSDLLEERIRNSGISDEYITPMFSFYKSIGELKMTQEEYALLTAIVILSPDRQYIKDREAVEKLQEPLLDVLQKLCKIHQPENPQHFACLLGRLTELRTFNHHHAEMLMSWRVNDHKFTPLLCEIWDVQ
Hypoxia-inducible factor 1-alpha (Homo sapiens), sequence (Q16665 whole entry, looked up): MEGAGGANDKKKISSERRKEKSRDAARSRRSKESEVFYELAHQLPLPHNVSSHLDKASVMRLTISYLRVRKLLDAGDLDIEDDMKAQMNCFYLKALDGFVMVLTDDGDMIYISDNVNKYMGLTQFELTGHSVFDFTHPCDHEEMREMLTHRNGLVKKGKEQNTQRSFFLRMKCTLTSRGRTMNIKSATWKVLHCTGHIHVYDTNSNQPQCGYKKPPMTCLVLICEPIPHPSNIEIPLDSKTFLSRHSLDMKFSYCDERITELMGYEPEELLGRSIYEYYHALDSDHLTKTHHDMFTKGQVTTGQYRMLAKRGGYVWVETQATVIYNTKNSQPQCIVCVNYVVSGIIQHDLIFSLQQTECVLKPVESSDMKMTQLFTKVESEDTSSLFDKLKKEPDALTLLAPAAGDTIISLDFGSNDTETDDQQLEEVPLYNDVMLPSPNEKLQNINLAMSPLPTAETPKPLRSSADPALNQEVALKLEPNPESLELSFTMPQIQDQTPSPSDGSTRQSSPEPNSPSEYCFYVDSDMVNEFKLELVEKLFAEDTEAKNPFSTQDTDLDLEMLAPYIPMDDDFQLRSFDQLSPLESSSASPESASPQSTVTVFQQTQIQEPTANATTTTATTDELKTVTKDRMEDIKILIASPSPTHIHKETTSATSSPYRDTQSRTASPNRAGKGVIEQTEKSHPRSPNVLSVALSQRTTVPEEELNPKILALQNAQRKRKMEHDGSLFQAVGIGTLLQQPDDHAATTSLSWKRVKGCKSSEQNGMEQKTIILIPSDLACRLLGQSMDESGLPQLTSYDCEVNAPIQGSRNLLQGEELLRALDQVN
Transcription factor Sp1 (Homo sapiens), sequence (P08047 whole entry, looked up, the tested form may be a part): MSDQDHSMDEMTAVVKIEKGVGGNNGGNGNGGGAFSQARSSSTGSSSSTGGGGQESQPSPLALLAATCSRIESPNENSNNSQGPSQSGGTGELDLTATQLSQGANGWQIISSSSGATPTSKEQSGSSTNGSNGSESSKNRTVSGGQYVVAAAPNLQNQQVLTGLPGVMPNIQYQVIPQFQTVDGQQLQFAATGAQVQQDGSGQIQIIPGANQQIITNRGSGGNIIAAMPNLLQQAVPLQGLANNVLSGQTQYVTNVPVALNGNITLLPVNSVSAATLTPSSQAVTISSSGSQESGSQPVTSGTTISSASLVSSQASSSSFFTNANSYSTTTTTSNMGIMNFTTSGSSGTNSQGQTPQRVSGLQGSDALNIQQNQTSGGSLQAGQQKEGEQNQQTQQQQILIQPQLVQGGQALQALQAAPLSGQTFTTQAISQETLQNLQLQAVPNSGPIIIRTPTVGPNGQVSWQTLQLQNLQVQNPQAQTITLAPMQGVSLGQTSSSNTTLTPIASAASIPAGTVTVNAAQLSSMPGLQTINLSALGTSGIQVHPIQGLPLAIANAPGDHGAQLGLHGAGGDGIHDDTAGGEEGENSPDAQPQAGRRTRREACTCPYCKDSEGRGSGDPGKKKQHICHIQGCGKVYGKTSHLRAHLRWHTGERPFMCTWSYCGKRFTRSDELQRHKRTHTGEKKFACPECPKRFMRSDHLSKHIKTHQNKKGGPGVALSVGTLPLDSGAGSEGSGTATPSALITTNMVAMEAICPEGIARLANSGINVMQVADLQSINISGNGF

Regarding `CCCCCCCCSCCO`, the AC50 in [1] was 151 µM (active); in assay [8] it was 153 µM (active); in assay [11], 25 µM (active). Further, the call in [2], in [3], in assay [4], in [5], in [6] and in assay [7] was inactive. Also, the result in [9], in assay [10], in assay [12], in [13], in assay [14] and in assay [15] was inactive. In addition, the outcome in assay [16], in [17] and in assay [18] was inactive.
For the compound `NC(=S)NNC(N)=S`, the compound was called inactive in assay [1], in assay [2], in assay [3], in [4], in assay [6] and in assay [7]. For the same compound, the call in assay [8], in [10], in assay [11], in assay [12], in assay [16] and in assay [17] was inactive. The outcome in [18] and in assay [19] was inactive.
Take `C[Si]1(C)O[Si](C)(C)O[Si](C)(C)O1`: the result in assay [1], in assay [3], in assay [20], in [4], in assay [5] and in assay [6] was inactive. Besides, the call in [7], in assay [8], in assay [9], in [12], in assay [13] and in assay [14] was inactive. For the same compound, the call in assay [15], in assay [16], in assay [17], in [18] and in [19] was inactive. In [11], the AC50 was 32.5 µM (active).
With `CN(C)CCOC(C)(c1ccccc1)c1ccccn1` (stereo not given), the compound was called inactive in assay [1], in assay [3], in [20], in assay [4], in assay [6] and in assay [7]. Besides, the call in assay [8], in [10], in [12], in assay [13], in assay [14] and in [17] was inactive. The call in [18] and in assay [19] was inactive. Further, the half-maximal activity concentration (AC50) in assay [11] was 100 µM (active).

The AC50 is the concentration giving half of the maximal activity seen.
